Assay [1] deals with T1, Tyrosine-protein kinase receptor TYRO3 (Homo sapiens) (UniProt Q06418).
T1 sequence (whole entry): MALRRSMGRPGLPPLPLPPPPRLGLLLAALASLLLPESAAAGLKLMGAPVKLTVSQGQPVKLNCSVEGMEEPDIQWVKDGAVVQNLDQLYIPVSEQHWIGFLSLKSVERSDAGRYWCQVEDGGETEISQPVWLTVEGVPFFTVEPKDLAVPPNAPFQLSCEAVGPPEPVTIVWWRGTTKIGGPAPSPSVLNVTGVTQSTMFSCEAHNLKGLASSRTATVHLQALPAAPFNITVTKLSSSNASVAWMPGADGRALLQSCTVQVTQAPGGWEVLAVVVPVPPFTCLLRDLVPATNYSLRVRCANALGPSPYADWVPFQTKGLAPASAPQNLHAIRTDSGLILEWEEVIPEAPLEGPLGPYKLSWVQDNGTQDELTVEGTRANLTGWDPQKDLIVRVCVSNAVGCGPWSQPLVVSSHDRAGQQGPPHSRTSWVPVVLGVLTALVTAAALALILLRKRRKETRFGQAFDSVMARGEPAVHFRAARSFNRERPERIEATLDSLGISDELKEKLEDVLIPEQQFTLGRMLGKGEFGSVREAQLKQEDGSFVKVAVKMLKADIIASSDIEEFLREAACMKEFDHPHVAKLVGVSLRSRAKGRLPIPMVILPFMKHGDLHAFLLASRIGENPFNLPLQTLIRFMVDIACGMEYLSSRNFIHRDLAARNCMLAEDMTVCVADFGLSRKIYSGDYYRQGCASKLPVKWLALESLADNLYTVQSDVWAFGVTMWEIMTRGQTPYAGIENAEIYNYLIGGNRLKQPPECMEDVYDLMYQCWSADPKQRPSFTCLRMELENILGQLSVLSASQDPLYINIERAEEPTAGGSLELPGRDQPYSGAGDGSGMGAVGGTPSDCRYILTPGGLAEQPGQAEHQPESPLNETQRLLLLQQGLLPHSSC
The note with it: at 1 µM.

Assay [2] has as its target Tyrosine-protein kinase Yes (Homo sapiens) (UniProt P07947). As to conditions: at 0.1 µM.
Assay [3] shares this target. As to conditions: at 1 µM.
In assay [4] the target is T2, Tyrosine-protein kinase ZAP-70 (Homo sapiens) (UniProt P43403).
T2 sequence (whole entry): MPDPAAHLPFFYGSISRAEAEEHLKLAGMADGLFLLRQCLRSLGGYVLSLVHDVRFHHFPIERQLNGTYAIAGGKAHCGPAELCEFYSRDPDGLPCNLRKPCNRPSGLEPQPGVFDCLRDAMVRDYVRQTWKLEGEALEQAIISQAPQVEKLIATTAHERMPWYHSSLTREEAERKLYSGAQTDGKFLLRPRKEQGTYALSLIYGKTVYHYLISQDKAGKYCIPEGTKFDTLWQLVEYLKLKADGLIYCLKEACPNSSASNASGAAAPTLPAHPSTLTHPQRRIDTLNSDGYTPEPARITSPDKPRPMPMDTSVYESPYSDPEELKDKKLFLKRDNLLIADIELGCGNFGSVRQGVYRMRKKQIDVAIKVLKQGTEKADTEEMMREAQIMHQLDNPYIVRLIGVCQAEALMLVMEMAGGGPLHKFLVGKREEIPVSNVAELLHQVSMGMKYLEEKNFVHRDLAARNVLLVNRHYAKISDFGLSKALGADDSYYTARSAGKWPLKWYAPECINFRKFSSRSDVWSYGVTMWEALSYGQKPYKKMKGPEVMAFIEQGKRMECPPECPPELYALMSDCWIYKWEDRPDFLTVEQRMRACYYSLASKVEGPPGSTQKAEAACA
The note with it: at 0.1 µM.

The target in assay [5] is T2, Tyrosine-protein kinase ZAP-70 (Homo sapiens). The note with it: at 1 µM.
Assay [6] addresses Serine/threonine-protein kinase B-raf (Homo sapiens) (UniProt P15056). As to conditions: at 0.1 µM.
The target is the same in assay [7]. The note with it: at 1 µM.
The subject of assay [8] is Serine/threonine-protein kinase B-raf (Homo sapiens), P15056 [V600E]. The note with it: at 0.1 µM.
Assay [9] has the same test system. As to conditions: at 1 µM.
Assay [10] deals with RAF proto-oncogene serine/threonine-protein kinase (Homo sapiens) (UniProt P04049). The note with it: at 0.1 µM.
Chain of RAF proto-oncogene serine/threonine-protein kinase (Homo sapiens) (P04049 whole entry): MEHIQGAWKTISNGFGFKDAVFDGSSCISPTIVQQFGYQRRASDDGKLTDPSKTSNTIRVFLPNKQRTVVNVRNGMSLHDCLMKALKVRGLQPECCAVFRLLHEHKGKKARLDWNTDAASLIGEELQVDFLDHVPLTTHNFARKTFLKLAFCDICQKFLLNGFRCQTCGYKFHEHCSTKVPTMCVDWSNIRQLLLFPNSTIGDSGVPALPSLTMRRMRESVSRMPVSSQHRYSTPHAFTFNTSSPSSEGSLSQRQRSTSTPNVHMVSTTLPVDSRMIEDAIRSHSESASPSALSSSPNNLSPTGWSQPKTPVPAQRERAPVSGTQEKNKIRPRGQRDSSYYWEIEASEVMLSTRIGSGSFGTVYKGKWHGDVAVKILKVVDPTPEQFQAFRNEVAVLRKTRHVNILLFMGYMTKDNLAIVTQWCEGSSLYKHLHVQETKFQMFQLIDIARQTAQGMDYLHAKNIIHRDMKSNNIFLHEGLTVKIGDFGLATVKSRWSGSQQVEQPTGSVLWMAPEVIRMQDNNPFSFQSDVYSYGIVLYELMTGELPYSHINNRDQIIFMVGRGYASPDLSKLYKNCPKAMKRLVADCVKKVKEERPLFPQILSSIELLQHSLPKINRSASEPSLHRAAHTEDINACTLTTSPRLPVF
Assay [11] has the same target. The note with it: at 1 µM.
Assay [12] has as its target T3, Interleukin-1 receptor-associated kinase 4 (Homo sapiens) (UniProt Q9NWZ3).
T3 sequence (whole entry): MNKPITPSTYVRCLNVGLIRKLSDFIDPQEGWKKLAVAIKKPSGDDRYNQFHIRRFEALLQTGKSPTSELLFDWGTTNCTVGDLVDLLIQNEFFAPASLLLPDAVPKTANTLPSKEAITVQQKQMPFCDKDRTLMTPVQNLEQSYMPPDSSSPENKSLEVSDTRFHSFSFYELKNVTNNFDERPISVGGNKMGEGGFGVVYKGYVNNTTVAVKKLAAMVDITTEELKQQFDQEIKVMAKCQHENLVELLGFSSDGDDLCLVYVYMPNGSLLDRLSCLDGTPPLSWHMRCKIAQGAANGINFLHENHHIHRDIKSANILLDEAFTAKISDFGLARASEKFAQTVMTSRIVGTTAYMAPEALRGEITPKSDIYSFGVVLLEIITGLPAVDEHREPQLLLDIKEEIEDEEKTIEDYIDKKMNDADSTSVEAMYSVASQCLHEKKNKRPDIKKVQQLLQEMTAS
As to conditions: at 0.1 µM.

Assay [13] deals with T3, Interleukin-1 receptor-associated kinase 4 (Homo sapiens). As to conditions: at 1 µM.
The target of assay [14] is Leucine-rich repeat serine/threonine-protein kinase 2 (Homo sapiens) (UniProt Q5S007). The note with it: at 0.1 µM.
Chain of Leucine-rich repeat serine/threonine-protein kinase 2 (Homo sapiens) (Q5S007 whole entry): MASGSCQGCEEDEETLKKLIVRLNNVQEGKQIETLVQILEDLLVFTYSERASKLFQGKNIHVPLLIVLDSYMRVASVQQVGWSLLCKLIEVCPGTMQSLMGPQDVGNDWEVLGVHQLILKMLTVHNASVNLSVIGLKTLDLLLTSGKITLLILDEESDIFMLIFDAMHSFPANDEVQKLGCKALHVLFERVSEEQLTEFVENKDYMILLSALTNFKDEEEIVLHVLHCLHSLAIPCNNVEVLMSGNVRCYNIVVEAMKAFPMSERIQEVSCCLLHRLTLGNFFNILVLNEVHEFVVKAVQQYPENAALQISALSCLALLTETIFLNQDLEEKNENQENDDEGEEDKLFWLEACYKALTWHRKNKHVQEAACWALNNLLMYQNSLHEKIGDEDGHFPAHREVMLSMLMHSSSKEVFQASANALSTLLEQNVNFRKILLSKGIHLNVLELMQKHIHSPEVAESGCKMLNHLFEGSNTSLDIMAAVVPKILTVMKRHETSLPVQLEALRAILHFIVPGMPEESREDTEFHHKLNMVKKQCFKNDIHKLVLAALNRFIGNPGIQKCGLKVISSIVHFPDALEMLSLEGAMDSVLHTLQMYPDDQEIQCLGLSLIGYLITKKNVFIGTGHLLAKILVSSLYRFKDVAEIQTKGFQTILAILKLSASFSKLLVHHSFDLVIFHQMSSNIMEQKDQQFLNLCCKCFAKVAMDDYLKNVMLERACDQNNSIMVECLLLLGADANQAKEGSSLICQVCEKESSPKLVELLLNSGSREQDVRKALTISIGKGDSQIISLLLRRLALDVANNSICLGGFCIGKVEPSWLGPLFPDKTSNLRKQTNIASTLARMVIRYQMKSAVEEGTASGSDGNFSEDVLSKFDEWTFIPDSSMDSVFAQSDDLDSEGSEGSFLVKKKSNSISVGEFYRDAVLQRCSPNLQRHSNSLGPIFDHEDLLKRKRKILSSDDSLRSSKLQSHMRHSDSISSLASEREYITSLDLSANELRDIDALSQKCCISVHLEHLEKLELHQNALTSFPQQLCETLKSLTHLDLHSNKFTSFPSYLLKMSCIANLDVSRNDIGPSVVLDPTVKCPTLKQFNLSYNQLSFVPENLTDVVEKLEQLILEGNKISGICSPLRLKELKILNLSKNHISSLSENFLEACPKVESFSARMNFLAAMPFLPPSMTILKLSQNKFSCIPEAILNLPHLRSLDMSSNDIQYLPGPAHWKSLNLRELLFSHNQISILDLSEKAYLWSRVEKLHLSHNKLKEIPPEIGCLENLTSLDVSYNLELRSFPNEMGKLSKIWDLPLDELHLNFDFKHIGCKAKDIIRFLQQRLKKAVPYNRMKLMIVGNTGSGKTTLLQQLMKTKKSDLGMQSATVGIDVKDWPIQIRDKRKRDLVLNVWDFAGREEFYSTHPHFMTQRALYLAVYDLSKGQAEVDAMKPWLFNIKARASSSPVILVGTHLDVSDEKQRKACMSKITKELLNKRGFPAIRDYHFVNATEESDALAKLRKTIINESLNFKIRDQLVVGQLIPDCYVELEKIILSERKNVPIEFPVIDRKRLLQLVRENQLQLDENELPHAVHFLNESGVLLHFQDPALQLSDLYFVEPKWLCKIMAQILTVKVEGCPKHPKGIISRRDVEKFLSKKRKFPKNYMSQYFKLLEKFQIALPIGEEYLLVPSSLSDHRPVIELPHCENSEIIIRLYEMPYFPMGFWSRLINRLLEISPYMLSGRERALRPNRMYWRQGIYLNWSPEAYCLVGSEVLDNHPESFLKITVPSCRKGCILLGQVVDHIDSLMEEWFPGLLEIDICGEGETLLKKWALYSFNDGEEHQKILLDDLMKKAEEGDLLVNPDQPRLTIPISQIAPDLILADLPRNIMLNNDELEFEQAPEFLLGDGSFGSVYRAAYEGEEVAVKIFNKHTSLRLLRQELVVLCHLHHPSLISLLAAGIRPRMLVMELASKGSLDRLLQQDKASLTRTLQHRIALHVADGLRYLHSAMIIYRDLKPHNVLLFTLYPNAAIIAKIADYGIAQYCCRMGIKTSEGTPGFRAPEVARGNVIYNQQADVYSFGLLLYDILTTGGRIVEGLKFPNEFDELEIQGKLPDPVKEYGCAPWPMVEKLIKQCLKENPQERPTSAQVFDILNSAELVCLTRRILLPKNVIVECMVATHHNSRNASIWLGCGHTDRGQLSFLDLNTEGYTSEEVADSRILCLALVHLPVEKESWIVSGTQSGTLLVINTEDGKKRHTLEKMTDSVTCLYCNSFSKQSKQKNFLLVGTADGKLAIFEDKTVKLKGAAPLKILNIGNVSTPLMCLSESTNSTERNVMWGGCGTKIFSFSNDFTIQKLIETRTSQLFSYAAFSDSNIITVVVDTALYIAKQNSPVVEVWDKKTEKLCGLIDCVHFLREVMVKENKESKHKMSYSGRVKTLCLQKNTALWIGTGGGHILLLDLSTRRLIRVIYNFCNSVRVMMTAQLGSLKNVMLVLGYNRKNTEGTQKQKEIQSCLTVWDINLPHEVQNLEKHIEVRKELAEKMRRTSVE
The target is the same in assay [15]. The note with it: at 1 µM.
The test system of assay [16] is Leucine-rich repeat serine/threonine-protein kinase 2 (Homo sapiens), Q5S007 [G2019S]. The note with it: at 0.1 µM.
Chain of Leucine-rich repeat serine/threonine-protein kinase 2 (Homo sapiens), Q5S007 [G2019S] (Q5S007 whole entry G2019S): as the sequence (Q5S007 whole entry) above, with G2019S counted along it
Assay [17] shares this test system. As to conditions: at 1 µM.

Chain of Serine/threonine-protein kinase B-raf (Homo sapiens) (P15056 whole entry): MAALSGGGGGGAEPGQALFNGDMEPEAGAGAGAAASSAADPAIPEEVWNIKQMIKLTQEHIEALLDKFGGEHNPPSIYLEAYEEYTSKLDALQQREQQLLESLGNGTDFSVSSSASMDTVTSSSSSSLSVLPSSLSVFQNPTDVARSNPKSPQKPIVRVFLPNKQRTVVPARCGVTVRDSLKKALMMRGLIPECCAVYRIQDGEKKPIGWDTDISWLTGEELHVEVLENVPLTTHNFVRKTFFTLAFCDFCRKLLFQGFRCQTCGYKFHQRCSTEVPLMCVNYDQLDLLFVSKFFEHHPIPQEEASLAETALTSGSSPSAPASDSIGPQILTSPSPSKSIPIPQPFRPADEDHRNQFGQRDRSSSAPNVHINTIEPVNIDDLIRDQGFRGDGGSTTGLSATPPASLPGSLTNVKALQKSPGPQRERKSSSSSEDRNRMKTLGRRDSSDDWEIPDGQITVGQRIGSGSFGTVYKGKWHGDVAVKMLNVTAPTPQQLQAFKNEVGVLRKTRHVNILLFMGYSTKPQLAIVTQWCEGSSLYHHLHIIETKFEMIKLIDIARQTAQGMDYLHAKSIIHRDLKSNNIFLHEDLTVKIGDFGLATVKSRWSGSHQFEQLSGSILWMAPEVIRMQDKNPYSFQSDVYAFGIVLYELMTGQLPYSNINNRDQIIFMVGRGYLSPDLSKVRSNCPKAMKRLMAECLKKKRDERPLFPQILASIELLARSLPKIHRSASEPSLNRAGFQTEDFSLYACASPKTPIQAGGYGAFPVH
Chain of Tyrosine-protein kinase Yes (Homo sapiens) (P07947 2-543 limits assumed): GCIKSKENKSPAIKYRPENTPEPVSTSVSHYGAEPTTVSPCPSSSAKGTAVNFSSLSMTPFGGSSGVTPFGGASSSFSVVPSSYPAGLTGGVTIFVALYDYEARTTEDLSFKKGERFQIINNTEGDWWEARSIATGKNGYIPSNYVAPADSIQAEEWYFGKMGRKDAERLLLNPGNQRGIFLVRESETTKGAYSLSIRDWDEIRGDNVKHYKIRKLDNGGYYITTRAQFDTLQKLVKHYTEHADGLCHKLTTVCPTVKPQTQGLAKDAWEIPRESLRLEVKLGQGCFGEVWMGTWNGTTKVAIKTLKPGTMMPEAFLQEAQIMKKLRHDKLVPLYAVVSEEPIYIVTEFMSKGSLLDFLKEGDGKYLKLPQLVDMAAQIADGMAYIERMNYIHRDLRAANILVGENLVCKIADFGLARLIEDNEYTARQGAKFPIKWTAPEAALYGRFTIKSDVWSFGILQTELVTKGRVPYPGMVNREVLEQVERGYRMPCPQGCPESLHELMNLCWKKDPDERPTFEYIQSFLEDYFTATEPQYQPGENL
Chain of Serine/threonine-protein kinase B-raf (Homo sapiens), P15056 [V600E] (P15056 whole entry V600E): as the sequence (P15056 whole entry) above, with V600E counted along it

Broadly, the inhibition is the drop in the measured response relative to a control, in per cent. As for `CN(C)c1ccc2c(c1)/C(=C/Nc1ccc(S(N)(=O)=O)cc1)C(=O)N2`, the inhibition in assay [1] came to 7.48%; in assay [2] it was 2.8%; in [3] it was 14.3%; in assay [4], 2.05%; in assay [5] it was 5.7%; in [6], 2.49%. Also, the inhibition was 4.91% in [7]; 2.9% in assay [8]; 5% in [9]; 3.91% in [10]; -6.53% in assay [11]; 2.88% in assay [12]. The inhibition came to 0.86% in assay [13]; 5.77% in assay [14]; 16.7% in assay [15]; 7.03% in [16]; 36.4% in assay [17].

For the compound `C[C@@H](Oc1cc(-n2cnc3ccc(OCC4CCN(C)CC4)cc32)sc1C(N)=O)c1ccccc1Cl`, the inhibition came out at 6.74% in assay [1]; 2.66% in assay [2]; 15.5% in assay [3]; 4.61% in assay [4]; 6.88% in assay [5]; 8.65% in [6]. Further, the inhibition came to 10.6% in assay [7]; 6.37% in [8]; 5.47% in assay [9]; 3.88% in assay [10]; 8.07% in [11]; 2.66% in assay [12]. Also, the inhibition is 6.25% in [13]; 8.16% in [14]; 17.3% in assay [15]; 11.1% in assay [16]; 33.5% in [17].

For `Fc1ccc(-c2ncn(CCCN3CCOCC3)c2-c2ccncc2)cc1`, the inhibition in assay [1] is -1.64%; in assay [2], -0.25%; in [3], -0.03%; in assay [4] it was 3.48%; in assay [5], 3.14%; in [6] it was 0.29%. Further, the inhibition was 1.33% in [7]; 0.73% in assay [8]; 0.78% in [9]; -0.34% in assay [10]; -5.69% in assay [11]; 3.04% in [12]. The inhibition in [13] was -0.71%; in assay [14], 0.7%; in assay [15] it was 3.28%; in [16] it was 1.27%; in assay [17], 4.28%.

Regarding `NS(=O)(=O)c1ccc(N/N=C2\C(=O)Nc3ccc(C(=O)NCCCn4ccnc4)cc32)cc1`, the inhibition in assay [1] worked out at 9.93%; in [2] it was 5.35%; in assay [3], 24.1%; in assay [4], 0.31%; in assay [5], 8.11%; in [6], 10.7%. Also, the inhibition amounted to 38.4% in assay [7]; 11.3% in assay [8]; 38.9% in assay [9]; 5.92% in assay [10]; 17.5% in [11]; 3.89% in assay [12]. For the same compound, the inhibition came to 1.67% in assay [13]; 7.05% in assay [14]; 18.7% in [15]; 11.1% in assay [16]; 38.8% in assay [17].

As for `CCc1nccc2c1nc(-c1nonc1N)n2CC`, the inhibition in assay [1] was -0.82%; in assay [2] it was 0.39%; in assay [3], 1.95%; in assay [4] it was 1.4%; in assay [5] it was 0.96%; in assay [6], -0.39%. Besides, the inhibition in [7] was 1.49%; in assay [8] it was 0.46%; in [9], 1.01%; in assay [10], -4.45%; in assay [11], -5.16%; in assay [12] it was 2.27%. Moreover, the inhibition is -1.82% in [13]; 0.68% in [14]; 2.47% in assay [15]; 0.78% in assay [16]; 2.99% in [17].

Consider `CCS(=O)(=O)c1ccc(OC)c(Nc2ncc(-c3cccc(-c4ccccc4F)c3)o2)c1`, for which the inhibition was 19.6% in assay [1]; 25.7% in assay [2]; 73% in assay [3]; 1.06% in assay [4]; -0.05% in assay [5]; 1.09% in assay [6]. The inhibition was 1.46% in [7]; 0.74% in [8]; 1.89% in assay [9]; -0.07% in assay [10]; -8.29% in assay [11]; 1.45% in assay [12]. Also, the inhibition in [13] was 0.38%; in assay [14], 1.95%; in assay [15], 11.6%; in [16], 4.86%; in assay [17], 19.5%.

Consider `COc1ccc2cc(-c3c(-c4ccncc4)nc(-c4ccc(S(C)(=O)=O)cc4C)n3C)ccc2c1`, for which the inhibition is 5.53% in [1]; 3.64% in [2]; 20.9% in assay [3]; -0.34% in [4]; 0.82% in [5]; 6.36% in assay [6]. Moreover, the inhibition in [7] came out at 6.36%; in assay [8], 6.6%; in assay [9] it was 5.85%; in assay [10], 5.5%; in assay [11] it was 2.24%; in [12], 3.69%. Moreover, the inhibition was 2.09% in assay [13]; 1.75% in [14]; 6.91% in [15]; 2.55% in assay [16]; 10.2% in assay [17].

The values are drawn from ChEMBL document CHEMBL1961873, “Compounds: GSK PKIS; Assays: Nanosyn kinase panel” (2012).
